Measured values taken from PubChem BioAssay.

Experiment: E. coli growth modulation, two-sided OD650, primary screen, E. coli filamentation project, strain DRC41, 24 h (AID 1093);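 note: MC1000 strain lacking acrAB efflux and sulA so SOS filamentation is blocked; test concentration not given here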
Settings: OD650, 24 h, higher = more signal, called active from +8 up or from −8 down

z-score, inactive:
O=C1c2ccccc2[C@](Cc2ccccc2I)(C(=O)NCC(F)(F)F)[C@H](c2ccc(CO)cc2)N1Cc1ccccc1Cl -0.267
CCCC=C(CCC)[C@@H](NC(=O)c1cccs1)c1ccc(C(F)(F)F)cc1 -0.649
CCCCN1CC=CC23O[C@@H]4C=CCCOC(=O)C4[C@H]2C(=O)N(CCCCCCO)[C@@H]3C1=O (stereo not given in full) -0.444
CCCCCN1CC=CC23O[C@@H]4C=CCCOC(=O)C4[C@H]2C(=O)N(CCCCCO)[C@@H]3C1=O (stereo not given in full) 0.764
O=C(NC1CC1)[C@@H]1c2ccccc2C(=O)N(Cc2ccccc2Cl)[C@H]1c1ccc(CO)cc1 4.01
COCCOC(=O)N1C(=O)[C@@]2(c3cc(C#CCC(C(=O)OC)C(=O)OC)ccc31)[C@H](C(=O)N1CCN(c3ncccn3)CC1)[C@H]1C(=O)O[C@H](c3ccccc3)[C@H](c3ccccc3)N1[C@@H]2c1ccccc1OCCO 0.156
CCCC[C@H]1OB(O)C[C@H]2C1=C(COC)Cn1c(=O)n(-c3ccccc3)c(=O)n12 0.498
Oc1ccc2cc[n+](Cc3sc4ccccc4c3Cl)cc2c1 -1.82
C=C[C@H](OC)[C@@H](OC(=O)Nc1ccc(OC)cc1)c1ccc(O)c(F)c1 0.512
O=C1C2C=CC(C(O)c3cc(C(F)(F)F)cc(C(F)(F)F)c3)N(n3cnnc3)C2C(=O)N1Cc1ccccc1 (stereo not given) 0.0068
CCC(CC)C(O)C1C=CC2C(=O)NC(=O)C2N1Nc1ccc(Cl)cc1Cl (stereo not given) -1.57
COc1cc(C(O)C2C=CC3C(=O)NC(=O)C3N2Nc2ccccn2)cc(OC)c1OC (stereo not given) -1.19
CC(C)C(CO)N1C(=O)[C@@H]2C3C(=O)OCCC/C=C\[C@H]3OC23C=CCN(CCN2CCOCC2)C(=O)[C@@H]13 (stereo not given in full) -0.241
C=CCN1C(=O)[C@@]2(CC=C)N=C(c3ccc(OCCCO)cc3)O[C@H]2c2ccccc21 1.47
COC(=O)[C@@]1(Cc2ccccc2)N=C(c2ccc(OCCCO)cc2)O[C@H]1c1ccccc1 1.55
C=C(COC)/C(=C/C[C@@H](OC(=O)c1ccncc1)c1ccc(CO)o1)c1cc(C(=O)OC)ccc1OC 0.564
CN(C)CCCC[C@@H]1NC(=O)[C@H]2C[C@@H](C(=O)NCCCCCCN)[C@@H](c3ccc(O)cc3)N2C1=O 0.278
CO[C@H]1O[C@H](CO)[C@@H](OC(=O)Nc2ccc(Oc3ccccc3)cc2)[C@H](OC(=O)Nc2ccc3c(c2)OCO3)[C@H]1OC(=O)Nc1ccc2c(c1)OCO2 2
Cc1ccc(S[C@]2(C(=O)NC3CC3)CC(=O)N(Cc3ccccc3)[C@@H]2c2ccc(CO)cc2I)cc1 0.45
CCCC#C[Si](O[C@H](CC)c1cn(Cc2cccc(Cl)c2)nn1)(C(C)C)C(C)C 1.5
COCC(=C=CC[C@@H](O)c1cccc(OCCO)c1)C[C@@H](O)c1ccccn1 0.257
CC(C)C[C@@H]1NC(=O)[C@H](C(C)C)NC(=O)[C@@]23C(=O)N[C@@H](Cc4ccccc4)C2[C@H](C)[C@@]2(C)O[C@H]2C3/C=C/CC/C=C/CNC1=O (stereo not given in full) -0.215
[N-]=[N+]=Nc1ccccc1[C@@H]1OC(c2ccc(OCCCO)cc2)=N[C@]1(Cc1ccccc1)C(=O)N1CCOCC1 0.301
COc1ccc([Si](C)(C)[C@H]2[C@H](CCO)O[C@@]3(C(=O)N(Cc4ccc(N(C=O)c5ccccc5)cc4)c4ccccc43)[C@@H]2C)cc1 0.759
CC(C)=CCCC(C)=CC(O)C1C=CC2C(=O)N(C)C(=O)C2N1Nc1ccccc1 (stereo not given) -0.339
COc1cc(NN2C(C(O)c3ccco3)C=CC3C(=O)N(c4ccccc4)C(=O)C32)cc(OC)c1OC (stereo not given) -1.18
C=CC[C@@]1(C(=O)NCCN2CCOCC2)N=C(c2ccc(OCCCO)cc2)O[C@@H]1c1ccccc1N=[N+]=[N-] -0.0403
COC(=O)[C@@]1(Cc2ccccc2)[C@H]2c3cc(C(=O)N4CCCC4)n(Cc4ccc(S(C)(=O)=O)cc4)c3C[C@H]2CN1C(=O)c1ccccc1 -0.47
C=CCNC(=O)[C@@H]1[C@H]2C(=O)O[C@H](c3ccccc3)[C@H](c3ccccc3)N2[C@H](c2ccc(O)cc2)[C@@]12C(=O)N(C(=O)OCCOC)c1ccc(C#CCNC(N)=O)cc12 -0.213
CCOC(=O)C1=CC[C@@H](c2ccccc2)N(S(=O)(=O)c2ccc(C)cc2)[C@H]1c1ccccc1C -0.3
C=CCNC(=O)[C@@H]1[C@H]2C(=O)O[C@H](c3ccccc3)[C@H](c3ccccc3)N2[C@H](c2ccc(O)cc2)[C@@]12C(=O)Nc1ccc(C#CCNC(N)=O)cc12 -1.11
O=C(NCCN1CCOCC1)[C@@H]1c2ccccc2C(=O)N(C2CCCCC2)[C@H]1c1ccc(CO)cc1 -0.0985
CCCCCCc1nc(-c2cc(C)c(OC)c(C)c2)cc2c1[Si](C(C)C)(C(C)C)OC2 0.344
C=CCNC(=O)[C@H]1[C@@H]2C(=O)O[C@@H](c3ccccc3)[C@@H](c3ccccc3)N2[C@@H](c2ccccc2OCCO)[C@]12C(=O)Nc1ccc(C#CCC(C(=O)OC)C(=O)OC)cc12 0.587
CC(=O)n1cc(C(O)C2C=CC3C(=O)N(c4ccccc4)C(=O)C3N2Nc2ccc([N+](=O)[O-])cc2)c2ccccc21 (stereo not given) -0.567
